# The OligoGym collection
# Molecular target: ACCN2
# Test: pooled miR-30 sensor sort-seq; sequence = guide strand
# Settings: shRNA
# Further: reference of the scale not given here.
row,Sequence,sensor-assay potency score (higher = more potent)
1,TTGGCTAAAGCGGAACTCGTTG,-0.0624
2,TTGAAGTCTTCAGCGCTGCAGA,-0.498
3,TAGTACTGCACACGCTCCGTGC,-0.962
4,TCGTTGAGGTTGCACAGCGTGA,-1.57
5,TAGCACTTTCCATAGCGTGTGA,-0.16
6,TTGCACAGCGTGACAGCAGGGA,0.305
7,TTCAATGGTCTCATAGTTGAGG,-0.393
8,TGAACGTGTAGCACTTTCCATA,-0.947
9,TTGAACGTGTAGCACTTTCCAT,-0.501
10,ATAGCGTGTGAAGACCACCTTG,-0.485
11,TTTTCCTCGTCGGCACAGCTTG,-1.19
12,TCAGATTTGTTGAACTTCTTGG,1.11

# Molecular target: ACCN3
# Test: as above
# Settings: shRNA
row,Sequence,sensor-assay potency score (higher = more potent)
1,TTTCTCGCTCATCCAGGGCAGT,-1.12
2,TGTAGCACTTTCCCATCCGGGT,-0.708
3,TAGCACTTTCCCATCCGGGTGA,0.401
4,TATCCCAGGACCTTGTCTCGGA,-0.411
5,TAAATGTGTAGCACTTTCCCAT,-0.325
6,TTCGGCAGCCGCACTTCCGAGC,-1.09
7,TTGTCTCGGAACACCTCACAGA,-0.903
8,TGTAGTAGCGCACCCTCTCAGC,-1.06
9,TAGTAGTGGTGAGCAGCTCTGC,-0.938
10,TTGCACAGGGTGACAGCCGGGA,-0.486

# Molecular target: ACOT1
# Test: as above
# Settings: shRNA
row,Sequence,sensor-assay potency score (higher = more potent)
1,TAGCGCTCGTGCCGCACCCGGC,-1.32
2,AGCTCTTCTGGTCAGGTCCTTC,-1.49
3,AACATGTCCACAATGCCAGGAA,-0.319
4,TTTTACCTCAGGATGACTGAGC,-0.46
5,ATCTTTGGTCACCTTGATGCGA,-0.779
6,TTCATAGTTATAGTAAGCCAGA,-1.24
7,TCGCACGTCGCGCTTCACCAGC,-1.56
8,TTGTAGCGTAAGGTTCCCCCAA,-1.03
9,TACCTCAGGATGACTGAGCAAG,-0.802
10,ATTCGCACCGGTTCGTCCCAGC,-0.912
11,AGTTGTGGTCATCCTGACCTAC,-1.25
12,TGAGCAAGTAGTTCACAGCTTC,-0.12

# Molecular target: ACOT6
# Test: as above
# Settings: shRNA
row,Sequence,sensor-assay potency score (higher = more potent)
1,TTGGTGATTGTGTTCCTCCAGT,-0.204
2,AATACTAGGACCTTTCACCTTT,0.28
3,TTCTGGGTAACAGATTATCTGG,-1.27
4,TTTAGGAATAATCATATCCTTG,-0.802
5,TTTCCCATGAGCTTGTAGCCTT,-0.268
6,TAGTGATTTTTACTTTTCCTAG,-1.27
